Measured values from the supplement of paper PMC10849652.
About 8,800 targets were measured; listed, in parts, are those with a hit and a random draw of the rest. About 0.5% of all pairs of compound and target were hits. Values without a mark were called inactive.

Columns and labels:
Assay in all cases: log2 fold change, soluble protein after heating vs DMSO (PISA); higher = thermal stabilisation; K562 lysate, 10 uM; active = over 0.2 and 3.5 SD of the protein, either way, in both replicates (recomputed)
[1] = compound: C#Cc1cccc(Nc2ncnc3cc(OCCOC)c(OCCOC)cc23)c1 [erlotinib]
Method in brief: (§1)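 Quantification was by TMTpro 16plex LC-MS/MS with equalised channel sums, applied to the supernatant after 21,000xg for 90 min. Samples were crude K562 extract at 1 mg/mL protein in PBS pH 7.4 with 1 mM MgCl2, treated with 10 μM compound for 30 min, heated for 3 min across 48°C-58°C, pooled and brought to 0.5% NP-40 at 4°C. Values are log-two fold changes in thermal stability relative to solvent controls, from duplicates.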

[2] = compound: C/C(=N\NC(=O)C1=CC(=CC=C1)S(=O)(=O)N2CCOCC2)/C3=C(C=CC(=C3)Cl)O
Method in brief: as §1

[3] = compound: C1=CC(=CC=C1C2=NC3=C(N2)C=C(C=C3)C(=O)N)OC4=CC=C(C=C4)Cl
Method in brief: as §1

[4] = compound: C1=CC2=C(C=CC(=C2)/C=C\3/C(=O)NC(=NCC4=CC=CS4)S3)N=C1
Method in brief: as §1

[5] = compound: C1=CC2=NC=CN=C2C=C1/C=C/3\C(=O)NC(=O)S3
Method in brief: as §1

[6] = compound: C1=CC=C(C=C1)C2=NC(=C(N2)C3=CC=NC=C3)C4=CC(=C(C=C4)Cl)O
Method in brief: as §1

[7] = compound: C1=CC=C2C(=C1)C3=NNC4=CC=CC(=C43)C2=O
Method in brief: as §1

[8] = compound: C1CCN(C1)C(=O)NC2=CC=CC(=C2)NC3=NC=C(C(=N3)NCCC4=CN=CN4)Br
Method in brief: as §1

[9] = compound: C1CN(CCC1(CC2=CC=C(C=C2)Cl)N)C3=NC=NC4=C3C=CN4
Method in brief: as §1

[10] = compound: C1COCCN1CCN2C3=CC=CC=C3N=C2NC(=O)C4=CC(=CC=C4)[N+](=O)[O-] [IRAK-1-4 Inhibitor I]
Method in brief: as §1

[11] = compound: C=CC(=O)N1CCC[C@@H](n2nc(-c3ccc(Oc4ccccc4)cc3)c3c(N)ncnc32)C1 [ibrutinib]
Method in brief: as §1

[12] = compound: CC(=O)c1cnc2ccc(-c3cc(Cl)c(O)c(Cl)c3)nc2c1N[C@H]1CC[C@H](CN(C)C)CC1
Method in brief: as §1

[13] = compound: CC(C)(C)Cn1c(N)nc2ccc(-c3[nH]c(C(C)(C)C)nc3-c3ccc(F)cc3)nc21 [ralimetinib]
Method in brief: as §1

[14] = compound: CC(C)(O)CC(=O)NCCn1ccc2ncnc(Nc3ccc(Oc4cccc(C(F)(F)F)c4)c(Cl)c3)c21
Method in brief: as §1

[15] = compound: CC(C)C1=C2N=C(C=C(N2N=C1)NCC3=CC=CC=C3)NCCCCCCN
Method in brief: as §1

[16] = compound: CC1=C(C(CC(=O)N1)C2=CC=C(C=C2)C(F)(F)F)C(=O)NC3=C(C=C4C(=C3)C=NN4)F
Method in brief: as §1

[17] = compound: CC1=C(C2=C(C=C1)C(=O)C3=CC=CC=C3N2CCCN)C
Method in brief: as §1

[18] = compound: CC1=C(C=C(C=C1)NC(=O)C2=CC(=CC=C2)C(C)(C)C#N)NC3=CC4=C(C=C3)N=CN(C4=O)C
Method in brief: as §1

[19] = compound: CC1=C(C=C(C=C1)NC(=O)C2=CC(=CC=C2)N(C)C)NC(=O)C3=CC=C(C=C3)O
Method in brief: as §1

[20] = compound: CC1=CC=C(C=C1)SC2=C3C=C(SC3=CN=C2)C(=O)N
Method in brief: as §1

Sequence of UniProt Q9H467 (Q9H467 whole entry, looked up): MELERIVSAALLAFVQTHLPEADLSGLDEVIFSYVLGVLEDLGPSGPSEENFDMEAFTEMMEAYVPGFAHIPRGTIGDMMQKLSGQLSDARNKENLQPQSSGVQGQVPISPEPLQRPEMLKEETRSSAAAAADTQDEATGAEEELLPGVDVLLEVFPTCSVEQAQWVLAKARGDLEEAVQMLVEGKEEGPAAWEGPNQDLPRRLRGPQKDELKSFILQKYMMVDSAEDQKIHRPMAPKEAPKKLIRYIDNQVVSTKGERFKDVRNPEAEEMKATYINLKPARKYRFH
Sequence of UniProt P41240 (P41240 whole entry, looked up): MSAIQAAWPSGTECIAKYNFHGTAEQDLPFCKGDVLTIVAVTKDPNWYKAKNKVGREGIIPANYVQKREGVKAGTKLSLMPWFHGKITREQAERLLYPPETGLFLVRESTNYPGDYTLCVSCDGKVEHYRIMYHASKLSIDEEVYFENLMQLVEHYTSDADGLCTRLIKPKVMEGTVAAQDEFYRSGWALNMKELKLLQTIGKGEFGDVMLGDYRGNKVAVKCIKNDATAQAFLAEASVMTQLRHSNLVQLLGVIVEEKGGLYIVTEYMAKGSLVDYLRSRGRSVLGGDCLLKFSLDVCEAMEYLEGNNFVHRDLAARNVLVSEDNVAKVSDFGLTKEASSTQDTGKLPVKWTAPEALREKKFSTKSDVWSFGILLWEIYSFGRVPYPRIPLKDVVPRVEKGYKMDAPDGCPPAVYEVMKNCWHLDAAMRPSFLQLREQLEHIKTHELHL
Sequence of UniProt P50570 (P50570 whole entry, looked up): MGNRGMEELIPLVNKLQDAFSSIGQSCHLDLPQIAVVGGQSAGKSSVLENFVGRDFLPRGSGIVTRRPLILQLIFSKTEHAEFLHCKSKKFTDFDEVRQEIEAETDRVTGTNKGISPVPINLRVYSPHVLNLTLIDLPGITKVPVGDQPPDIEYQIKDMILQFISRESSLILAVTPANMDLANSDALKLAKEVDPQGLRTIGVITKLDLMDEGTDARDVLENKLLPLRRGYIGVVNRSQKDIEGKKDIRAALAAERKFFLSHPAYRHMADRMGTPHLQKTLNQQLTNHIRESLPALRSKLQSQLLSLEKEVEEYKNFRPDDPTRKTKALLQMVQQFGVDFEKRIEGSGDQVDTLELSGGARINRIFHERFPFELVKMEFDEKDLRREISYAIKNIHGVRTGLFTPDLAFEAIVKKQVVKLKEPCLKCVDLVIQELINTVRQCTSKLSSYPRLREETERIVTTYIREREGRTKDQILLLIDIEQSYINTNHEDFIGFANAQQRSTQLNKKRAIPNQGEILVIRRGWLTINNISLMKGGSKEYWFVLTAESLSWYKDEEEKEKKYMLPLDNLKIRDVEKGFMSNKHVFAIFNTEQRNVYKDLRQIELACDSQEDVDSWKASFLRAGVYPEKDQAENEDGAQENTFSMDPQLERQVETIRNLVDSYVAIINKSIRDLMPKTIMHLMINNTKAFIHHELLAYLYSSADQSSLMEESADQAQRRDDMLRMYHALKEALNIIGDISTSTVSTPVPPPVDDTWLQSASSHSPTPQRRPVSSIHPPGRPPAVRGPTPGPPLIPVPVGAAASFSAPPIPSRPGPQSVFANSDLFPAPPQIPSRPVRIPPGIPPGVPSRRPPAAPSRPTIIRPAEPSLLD
Sequence of UniProt Q14008 (Q14008 whole entry, looked up): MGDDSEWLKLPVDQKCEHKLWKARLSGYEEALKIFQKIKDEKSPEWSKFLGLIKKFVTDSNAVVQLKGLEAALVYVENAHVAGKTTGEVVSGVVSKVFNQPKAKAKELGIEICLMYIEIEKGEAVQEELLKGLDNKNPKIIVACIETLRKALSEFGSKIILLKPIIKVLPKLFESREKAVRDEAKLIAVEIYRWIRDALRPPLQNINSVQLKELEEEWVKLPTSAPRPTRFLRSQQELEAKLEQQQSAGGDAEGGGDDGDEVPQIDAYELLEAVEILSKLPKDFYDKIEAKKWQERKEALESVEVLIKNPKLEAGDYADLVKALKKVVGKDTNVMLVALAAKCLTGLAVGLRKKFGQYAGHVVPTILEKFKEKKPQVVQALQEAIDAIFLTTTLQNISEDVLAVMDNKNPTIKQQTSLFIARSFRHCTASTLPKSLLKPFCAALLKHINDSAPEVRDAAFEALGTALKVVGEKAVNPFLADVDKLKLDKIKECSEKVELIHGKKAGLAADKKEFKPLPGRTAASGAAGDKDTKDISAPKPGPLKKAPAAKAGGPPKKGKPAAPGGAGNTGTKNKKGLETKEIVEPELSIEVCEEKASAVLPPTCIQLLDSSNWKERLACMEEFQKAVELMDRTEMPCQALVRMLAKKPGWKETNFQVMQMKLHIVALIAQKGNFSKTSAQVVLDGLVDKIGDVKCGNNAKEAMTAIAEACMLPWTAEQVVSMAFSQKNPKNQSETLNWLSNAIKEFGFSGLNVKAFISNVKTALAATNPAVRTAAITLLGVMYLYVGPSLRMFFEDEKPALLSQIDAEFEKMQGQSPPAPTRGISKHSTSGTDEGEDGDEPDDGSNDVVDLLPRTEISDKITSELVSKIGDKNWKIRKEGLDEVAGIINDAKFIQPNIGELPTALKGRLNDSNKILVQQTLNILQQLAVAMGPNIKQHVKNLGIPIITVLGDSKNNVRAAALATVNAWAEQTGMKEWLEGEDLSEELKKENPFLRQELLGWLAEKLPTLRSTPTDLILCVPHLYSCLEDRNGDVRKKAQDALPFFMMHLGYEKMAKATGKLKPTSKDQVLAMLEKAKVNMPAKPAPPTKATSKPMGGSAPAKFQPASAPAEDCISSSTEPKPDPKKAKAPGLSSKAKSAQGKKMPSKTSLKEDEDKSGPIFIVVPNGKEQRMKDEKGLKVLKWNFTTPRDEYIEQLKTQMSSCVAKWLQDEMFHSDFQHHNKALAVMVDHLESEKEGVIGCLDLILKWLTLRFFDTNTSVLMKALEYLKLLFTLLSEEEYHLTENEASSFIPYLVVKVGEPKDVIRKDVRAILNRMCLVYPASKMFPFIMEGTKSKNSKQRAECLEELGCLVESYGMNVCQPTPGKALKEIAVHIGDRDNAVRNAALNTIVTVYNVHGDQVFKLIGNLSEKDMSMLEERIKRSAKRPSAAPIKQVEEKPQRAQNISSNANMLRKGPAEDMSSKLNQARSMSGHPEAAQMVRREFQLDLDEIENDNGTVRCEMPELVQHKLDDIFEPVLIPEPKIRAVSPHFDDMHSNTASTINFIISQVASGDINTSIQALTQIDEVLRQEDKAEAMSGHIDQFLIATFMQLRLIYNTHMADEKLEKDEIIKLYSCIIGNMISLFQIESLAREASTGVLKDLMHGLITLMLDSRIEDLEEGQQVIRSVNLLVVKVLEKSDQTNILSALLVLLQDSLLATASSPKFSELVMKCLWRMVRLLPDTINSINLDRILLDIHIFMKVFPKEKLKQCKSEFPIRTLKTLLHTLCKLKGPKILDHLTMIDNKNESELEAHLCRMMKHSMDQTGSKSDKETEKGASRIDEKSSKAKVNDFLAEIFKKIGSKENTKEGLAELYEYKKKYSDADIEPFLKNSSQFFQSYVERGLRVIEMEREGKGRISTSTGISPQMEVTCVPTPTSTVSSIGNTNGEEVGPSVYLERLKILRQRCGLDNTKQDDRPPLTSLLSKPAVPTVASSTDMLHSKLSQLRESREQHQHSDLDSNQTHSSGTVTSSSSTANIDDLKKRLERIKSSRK
Sequence of UniProt Q8TDD1 (Q8TDD1 whole entry, looked up): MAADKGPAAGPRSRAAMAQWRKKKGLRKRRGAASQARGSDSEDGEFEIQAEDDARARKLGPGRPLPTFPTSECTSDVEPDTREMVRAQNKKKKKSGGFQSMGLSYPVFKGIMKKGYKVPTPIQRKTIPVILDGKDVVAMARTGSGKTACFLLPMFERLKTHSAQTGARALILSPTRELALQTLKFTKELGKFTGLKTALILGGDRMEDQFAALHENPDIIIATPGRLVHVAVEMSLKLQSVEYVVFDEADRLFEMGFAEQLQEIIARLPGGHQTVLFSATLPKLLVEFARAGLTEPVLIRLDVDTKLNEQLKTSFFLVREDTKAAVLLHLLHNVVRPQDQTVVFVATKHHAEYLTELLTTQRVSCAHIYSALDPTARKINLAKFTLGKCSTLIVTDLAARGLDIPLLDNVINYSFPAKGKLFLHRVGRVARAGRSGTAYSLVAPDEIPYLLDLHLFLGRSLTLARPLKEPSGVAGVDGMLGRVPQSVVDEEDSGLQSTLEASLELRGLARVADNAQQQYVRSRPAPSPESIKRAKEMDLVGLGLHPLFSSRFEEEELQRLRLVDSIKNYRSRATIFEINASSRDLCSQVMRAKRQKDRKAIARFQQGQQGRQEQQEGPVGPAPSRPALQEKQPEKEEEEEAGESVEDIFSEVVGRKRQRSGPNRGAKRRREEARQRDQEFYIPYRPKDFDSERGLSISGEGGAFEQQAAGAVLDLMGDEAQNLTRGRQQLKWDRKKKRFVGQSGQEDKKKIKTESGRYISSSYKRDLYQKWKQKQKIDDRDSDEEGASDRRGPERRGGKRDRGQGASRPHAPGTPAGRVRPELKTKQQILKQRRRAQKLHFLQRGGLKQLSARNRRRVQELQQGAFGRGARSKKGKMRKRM
Sequence of UniProt P17661 (P17661 whole entry, looked up): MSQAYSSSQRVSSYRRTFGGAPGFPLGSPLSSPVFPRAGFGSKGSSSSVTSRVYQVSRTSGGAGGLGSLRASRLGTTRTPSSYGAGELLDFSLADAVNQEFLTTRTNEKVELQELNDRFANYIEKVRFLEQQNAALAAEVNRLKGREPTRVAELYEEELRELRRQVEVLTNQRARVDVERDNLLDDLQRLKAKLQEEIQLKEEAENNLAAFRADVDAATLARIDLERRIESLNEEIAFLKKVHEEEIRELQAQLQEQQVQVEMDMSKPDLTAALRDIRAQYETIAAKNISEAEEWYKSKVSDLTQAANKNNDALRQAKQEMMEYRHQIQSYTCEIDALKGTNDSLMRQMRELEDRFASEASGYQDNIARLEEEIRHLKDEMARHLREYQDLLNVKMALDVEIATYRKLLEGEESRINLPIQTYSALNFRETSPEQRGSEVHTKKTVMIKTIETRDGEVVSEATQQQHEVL
Sequence of UniProt P61024 (P61024 whole entry, looked up): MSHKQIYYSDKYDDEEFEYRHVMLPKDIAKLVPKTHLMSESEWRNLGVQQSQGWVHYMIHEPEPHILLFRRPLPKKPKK

Row | Target | log2 fold change [1] | log2 fold change [2] | log2 fold change [3] | log2 fold change [4] | log2 fold change [5] | log2 fold change [6] | log2 fold change [7] | log2 fold change [8] | log2 fold change [9] | log2 fold change [10] | log2 fold change [11] | log2 fold change [12] | log2 fold change [13] | log2 fold change [14] | log2 fold change [15] | log2 fold change [16] | log2 fold change [17] | log2 fold change [18] | log2 fold change [19] | log2 fold change [20]
1 | CMBL (UniProt Q96DG6) | 0.026 | 0.047 | -0.03 | -0.031 | 0.01 | -0.002 | 0.045 | 0.006 | -0.002 | 0.025 | -0.059 | 0.22 (active) | 0.018 | -0.009 | -0.056 | -0.082 | 0 | 0.014 | -0.04 | -0.011
2 | CUEDC2 (UniProt Q9H467) | -0.011 | 0.044 | 0.032 | 0.035 | -0.02 | 0 | -0.039 | 0.029 | -0.106 | 0.013 | 0.056 | 0.044 | 0.001 | -0.032 | 0.026 | -0.027 | -0.014 | 0.052 | 0.018 | -0.082
3 | CIAO2A (UniProt Q9H5X1) | -0.052 | 0.029 | 0.03 | -0.056 | -0.071 | -0.025 | -0.007 | 0.04 | 0.009 | 0.032 | 0.005 | 0.044 | 0.053 | -0.034 | 0.056 | 0.032 | -0.06 | -0.026 | -0.067 | -0.02
4 | DHRS3 (UniProt O75911) | 0.056 | 0.08 | 0.047 | -0.008 | -0.044 | 0.03 | -0.028 | -0.007 | 0.016 | 0.046 | 0.064 | -0.07 | 0.048 | -0.023 | 0.034 | -0.001 | -0.069 | -0.015 | -0.046 | 0.045
5 | DDX54 isoform 2 (UniProt Q8TDD1) | -0.088 | -0.36 | -0.038 | -0.035 | -0.191 | -0.001 | -0.054 | 0.069 | 0.014 | -0.058 | -0.005 | 0.006 | 0.036 | 0.023 | -0.001 | 0.02 | -0.054 | -0.054 | -0.006 | 0.013
6 | DNAH10 (UniProt Q8IVF4) | 0.003 | 0.047 | -0.059 | -0.053 | -0.026 | 0.026 | -0.043 | 0.012 | 0.036 | 0.054 | 0.038 | -0.017 | -0.123 | -0.112 | -0.015 | -0.04 | -0.069 | 0.137 | -0.014 | -0.051
7 | DNM2 (UniProt P50570) | 0.045 | -0.009 | 0.049 | 0.013 | 0.029 | 0.003 | -0.049 | -0.022 | -0.008 | 0 | 0.014 | 0 | 0.013 | 0.013 | 0.018 | 0.011 | 0.024 | -0.016 | 0.006 | 0.004
8 | CSK (UniProt P41240) | 0.045 | -0.025 | -0.004 | -0.028 | -0.035 | 0.031 | 0.106 | 0.107 | 0.033 | 0.053 | 0.891 (active) | 0.242 | 0 | 0.181 | 0 | -0.086 | -0.04 | 0.626 (active) | -0.015 | -0.054
9 | COG2 (UniProt Q14746) | 0.009 | 0.036 | -0.021 | -0.022 | -0.032 | -0.017 | -0.001 | 0.011 | 0.031 | 0.03 | -0.029 | -0.023 | 0.017 | -0.017 | 0 | 0.023 | -0.035 | -0.019 | 0.062 | -0.009
10 | CHUK (UniProt O15111) | -0.005 | 0.114 | -0.076 | 0.01 | -0.019 | 0.022 | 0.015 | -0.002 | -0.002 | -0.044 | 0.034 | 0.04 | 0.063 | 0.071 | 0.014 | -0.047 | -0.014 | -0.013 | 0.009 | -0.016
11 | DES (UniProt P17661) | 0.014 | 0.012 | 0.023 | -0.074 | -0.016 | -0.026 | -0.018 | 0.048 | 0.1 | 0.09 | 0.044 | 0 | 0.025 | -0.16 | -0.01 | -0.026 | -0.045 | 0.057 | -0.017 | -0.057
12 | CKS1B (UniProt P61024) | -0.058 | -0.097 | -0.037 | 0.042 | 0.008 | 0.121 | 0.092 | 0.038 | -0.012 | -0.018 | 0.049 | 0.01 | -0.161 | -0.034 | 0.011 | 0.055 | 0 | -0.059 | 0.003 | -0.012
13 | CKAP5 (UniProt Q14008) | 0.018 | 0.003 | 0.005 | -0.01 | -0.009 | 0.002 | -0.055 | -0.015 | 0.004 | 0.001 | -0.024 | -0.008 | 0.015 | -0.012 | -0.007 | 0.007 | 0.005 | -0.013 | 0.023 | 0.006
14 | CWC22 (UniProt Q9HCG8) | 0.058 | 0.006 | -0.046 | -0.009 | -0.032 | -0.025 | -0.092 | -0.014 | -0.006 | -0.017 | 0.027 | -0.007 | 0.007 | -0.002 | -0.005 | 0.06 | 0 | -0.002 | 0.028 | -0.009
15 | CSNK1A1 (UniProt P48729) | -0.027 | -0.106 | 0.093 | 0.028 | 0.013 | 0.217 | 0.406 (active) | -0.082 | -0.032 | -0.038 | -0.098 | 0.148 | 0.088 | -0.002 | -0.035 | -0.019 | -0.002 | -0.029 | 0 | 0.003
16 | CYCS (UniProt P99999) | -0.022 | -0.121 | -0.019 | -0.006 | 0.003 | 0.008 | 0.02 | 0.011 | 0.002 | -0.005 | 0.027 | 0.024 | 0 | 0.004 | -0.016 | -0.05 | -0.005 | 0.012 | -0.015 | 0.031
